Out of some 69,000 compounds screened, about 8,600 (12%) showed an effect of 50% or more. Shown is part of a subset that was picked to be rich in strong results.
These compounds were tested on Plasmodium berghei (assay: Screen against P. berghei liver stage (PbLuc), transformed with Luciferase, at 10uM). Details: tested at 10 uM.
Type: functional, HepG2

`COCCn1ccc(=O)c(OCC(=O)Nc2cccc(Cl)c2)c1C` was tested. Which INHIBITION did it give?
Its INHIBITION is -21.2%.

For `CC(C(=O)N1CCCC1)N1CCN(c2ncc(Cl)cn2)CC1` (stereo not drawn), which INHIBITION is on record?
The INHIBITION was 13.8%.

Which INHIBITION does the source give for `Cc1cc(CN2CCN(C(=O)NC(C)c3cccs3)CC2)on1` (stereo not drawn) here?
The INHIBITION was 38.9%.

With `Cc1ccc(CN2CCN(C3CSCCSC3)CC2CCO)o1` (stereo not drawn) as the compound, how does the INHIBITION read?
Its INHIBITION is 50.9%.

`COCCNc1ccc(CNCc2cnc3nc(C)cc(C)n23)cc1` was tested. Which INHIBITION did it give?
The INHIBITION was -45.7%.

Which INHIBITION does the source give for `COc1ccc(CNC(=O)CCSCc2csc(C)n2)cn1` here?
The INHIBITION was -12.2%.

For `Nc1cc(N2CCC(c3cc(Cc4ccccc4)n[nH]3)CC2)ccn1`, which INHIBITION is on record?
Its INHIBITION is 75.4%.

With `COc1ccc(CCC(=O)N2CCN(c3nc(C)ns3)CC2)cc1` as the compound, how does the INHIBITION read?
Its INHIBITION is 6.7%.

Which INHIBITION does the source give for `O=C(N1CCOCC1)N1CCN(c2ccc(Cl)nn2)C(=O)C1` here?
The INHIBITION was 24.2%.

Which INHIBITION does the source give for `Cc1cncc(C2CCN(C(=O)CCc3ccnn3C)CC2)n1` here?
The INHIBITION was 6.32%.

`Cc1ccc(NC(=O)c2ccc(=O)n(CC(=O)Nc3nccs3)n2)cc1` was tested. Which INHIBITION did it give?
The INHIBITION was 42.7%.

For `CCn1ncc(-c2cc(C(F)F)nc3sc(C(N)=O)c(N)c23)c1C`, which INHIBITION is on record?
Its INHIBITION is 64.8%.

`Cc1nccn1-c1ccc(=O)n(CCNC(=O)Cc2ccccc2)n1` was tested. Which INHIBITION did it give?
Its INHIBITION is 13.8%.

With `COc1cccc(CNCc2nnc3n2CC(C(F)(F)F)CC3)c1` (stereo not drawn) as the compound, how does the INHIBITION read?
Its INHIBITION is 45.1%.

For `CC(C)NC(=O)NCc1cc(-c2ccco2)n(CC(F)(F)F)n1`, which INHIBITION is on record?
The INHIBITION was 20.4%.

`O=C(C1CC(c2ccccc2)=NO1)N1CCCCc2ccccc21` (stereo not drawn) was tested. Which INHIBITION did it give?
Its INHIBITION is -15%.

How did the INHIBITION turn out when `Cc1c(CC(=O)N2CCSCC2)nnn1-c1cccc(Cl)c1` was run?
Its INHIBITION is 3.46%.

Which INHIBITION does the source give for `Cc1ccc(C(=O)N2C[C@@H](OCc3cccnc3)[C@H]3OCCC[C@H]32)o1` here?
Its INHIBITION is 10.6%.

With `COCC(C)NCc1ccc2[nH]c(C)c(C)c2c1` (stereo not drawn) as the compound, how does the INHIBITION read?
Its INHIBITION is 2.9%.

Which INHIBITION does the source give for `CC(C)C1CN(C(=O)c2cn3ccccc3n2)CCCN1CC1CC1` (stereo not drawn) here?
Its INHIBITION is 47.6%.

Which INHIBITION does the source give for `Cc1cc(C(F)(F)F)nn1CCCNC(=O)C1CCN(S(C)(=O)=O)CC1` here?
Its INHIBITION is 0.87%.

`CCC1(O)CCCN(c2nc(C(C)(C)C)nc3c2cnn3C)C1` (stereo not drawn) was tested. Which INHIBITION did it give?
Its INHIBITION is 48%.

How did the INHIBITION turn out when `Cc1noc(C(C)N(C)Cc2ccco2)n1` (stereo not drawn) was run?
The INHIBITION was -33.4%.

With `Cc1cc(C(=O)N(C)Cc2ccccc2OCC(C)C)cc(=O)[nH]1` as the compound, how does the INHIBITION read?
Its INHIBITION is 58.1%.

For `O=C(O)CC1CN(Cc2ccccc2)CCO1` (stereo not drawn), which INHIBITION is on record?
The INHIBITION was 22.1%.

How did the INHIBITION turn out when `COc1ccc(S(=O)(=O)N2CCC[C@@H]3CN(C(=O)C4CC4)C[C@@H]32)cc1` was run?
Its INHIBITION is 54%.

How did the INHIBITION turn out when `COCCC1CCCCN1C(=O)c1coc(COc2ccccc2F)n1` (stereo not drawn) was run?
Its INHIBITION is 29.735%.

How did the INHIBITION turn out when `COCCc1noc(CN2CCCCC2Cn2cccn2)n1` (stereo not drawn) was run?
The INHIBITION was -2.33%.

For `CN(C)C(=O)[C@@H]1C[C@@H]2CCN(C3CCOCC3)C[C@@H]2O1`, which INHIBITION is on record?
The INHIBITION was 14.5%.

With `CCN1CCN(C(=O)c2ccc(=O)n(C)c2)c2ccccc21` as the compound, how does the INHIBITION read?
Its INHIBITION is 44.1%.

With `Cc1nc(CN2CCCC(CCc3c(F)cccc3F)C2)c[nH]1` (stereo not drawn) as the compound, how does the INHIBITION read?
The INHIBITION was 25.1%.

With `Cc1noc(C)c1S(=O)(=O)NC(=O)COc1ccc(C(C)C)cc1` as the compound, how does the INHIBITION read?
Its INHIBITION is 4.1%.

With `N#Cc1ccc(OCCN2CCNC(=O)C2c2cccs2)cc1` (stereo not drawn) as the compound, how does the INHIBITION read?
Its INHIBITION is 3.04%.

`Cc1ccnc(C2CCCN2C(=O)c2cnccn2)n1` (stereo not drawn) was tested. Which INHIBITION did it give?
Its INHIBITION is 3.91%.

`CCS(=O)(=O)N1CCN(C(=O)C(C)C)CC2(CC(=O)N(C)C2)C1` (stereo not drawn) was tested. Which INHIBITION did it give?
The INHIBITION was 45.8%.

How did the INHIBITION turn out when `CCN(Cc1ccccc1)C1CCN(c2cc(C)nn2C)C1=O` (stereo not drawn) was run?
The INHIBITION was 57.2%.

With `CC(C(=O)N1CCOCC1)n1cncn1` (stereo not drawn) as the compound, how does the INHIBITION read?
The INHIBITION was -18.8%.

For `O=C(c1ccno1)N1CCOC[C@H](Oc2ccc(C(F)(F)F)cc2)C1`, which INHIBITION is on record?
Its INHIBITION is 50.2%.

With `COc1ccc(CNc2cccnc2-n2cccn2)cc1OC` as the compound, how does the INHIBITION read?
Its INHIBITION is 23.9%.

For `CCN(CC)CCCNC(=O)C(C)n1cc(Br)cn1` (stereo not drawn), which INHIBITION is on record?
The INHIBITION was -1.33%.

Which INHIBITION does the source give for `CCn1cc(NC(=O)C(C)n2ncc(Cl)c2C)c(C(=O)NCC(C)C)n1` (stereo not drawn) here?
The INHIBITION was 11%.

`Cc1ccccc1N1CC2(CCCCN2CC2CC2)CC1=O` (stereo not drawn) was tested. Which INHIBITION did it give?
Its INHIBITION is 5.63%.

How did the INHIBITION turn out when `O=C(CCC1CCN(C2CSCCSC2)CC1)NCC1CCCO1` (stereo not drawn) was run?
Its INHIBITION is 34.9%.

For `CC(C)N(CCC#N)C(=O)c1cnc(-c2ccc3c(c2)OCO3)s1`, which INHIBITION is on record?
The INHIBITION was -73.9%.

For `CN(C)c1nccc(C2CCN(c3ncccn3)CC2)n1`, which INHIBITION is on record?
The INHIBITION was 76.8%.

For `Cc1cc(C)n(-c2ccc(CNCc3ccc(F)c(F)c3)cn2)n1`, which INHIBITION is on record?
Its INHIBITION is 13.05%.

Which INHIBITION does the source give for `CCN(CC)c1ccc(CNC(=O)N2CCC(C#N)CC2)cc1` here?
Its INHIBITION is 2.91%.

For `CNCc1ccc([C@@H]2CN(C(C)=O)C[C@H]2C(N)=O)cc1`, which INHIBITION is on record?
The INHIBITION was -2.46%.

With `O=C(NCCC1CCN(CC(F)(F)F)CC1)C1CCOC1` (stereo not drawn) as the compound, how does the INHIBITION read?
Its INHIBITION is 26.1%.

How did the INHIBITION turn out when `O=C(NCC1(O)CCC1)NC(c1cc(F)ccc1F)C1CC1` (stereo not drawn) was run?
Its INHIBITION is 31.2%.

With `CC(C)c1n[nH]c(C(=O)NC(C)c2ccncc2)c1Br` (stereo not drawn) as the compound, how does the INHIBITION read?
Its INHIBITION is -9.76%.

How did the INHIBITION turn out when `CN(C)Cc1csc(-c2nccn2CCc2cccnc2)c1` was run?
The INHIBITION was 59.1%.

How did the INHIBITION turn out when `CC(NCCCc1cnn(C)c1)c1ccc(Cl)s1` (stereo not drawn) was run?
The INHIBITION was 51.7%.

Which INHIBITION does the source give for `Cc1ccc(N2CCC3(CCN(C(=O)c4ccnnc4)CC3)CC2)nn1` here?
The INHIBITION was -6.21%.

Which INHIBITION does the source give for `N#Cc1ccc(N2CCC3(CCC(=O)N3Cc3ccncc3)CC2)nc1` here?
The INHIBITION was 43.9%.

Which INHIBITION does the source give for `CN(Cc1cccc(OC(F)(F)F)c1)C(=O)Cc1ccon1` here?
The INHIBITION was 19.5%.

For `CCN(C)S(=O)(=O)NCC(C)(O)c1ccsc1` (stereo not drawn), which INHIBITION is on record?
The INHIBITION was 31.7%.

How did the INHIBITION turn out when `CSc1ccc(CN2CCC(CCC(=O)Nc3ccccc3)CC2)cc1` was run?
The INHIBITION was 64.5%.

`Cc1cccc(CN2CCC3(CCCN(C(=O)NC(C)C)C3)C2=O)n1` (stereo not drawn) was tested. Which INHIBITION did it give?
Its INHIBITION is 8.67%.

With `O=C(NCc1ccccn1)[C@@]12CCO[C@@H]1CCN(c1ncccn1)C2` as the compound, how does the INHIBITION read?
The INHIBITION was 41.2%.

Which INHIBITION does the source give for `CCN(CCO)C[C@@H]1CN(c2nc(C)cc(C)n2)C[C@@H]1CO` here?
Its INHIBITION is 54.6%.

`CC(C)C(N)CNS(=O)(=O)Cc1cccc2cccnc12` (stereo not drawn) was tested. Which INHIBITION did it give?
The INHIBITION was 24.2%.

How did the INHIBITION turn out when `O=C(c1ccc(COc2ccc(Cl)cc2)o1)N1N=CCC1(O)C(F)(F)F` (stereo not drawn) was run?
The INHIBITION was 89.3%.

Which INHIBITION does the source give for `CCCNS(=O)(=O)c1cnccc1N1CCN(C(C)C)CC1` here?
Its INHIBITION is -15.5%.

`CC(C)c1nc(C2CCCN2CC(=O)Nc2nncs2)no1` (stereo not drawn) was tested. Which INHIBITION did it give?
Its INHIBITION is 10.2%.

How did the INHIBITION turn out when `Cc1ccc(S(=O)(=O)N2CCC(c3n[nH]cc3C(=O)N(C)C)CC2)cc1` was run?
Its INHIBITION is 12.8%.

How did the INHIBITION turn out when `CCc1nccn1C1CCCN(C(=O)c2ccoc2C)C1` (stereo not drawn) was run?
Its INHIBITION is 21.6%.

How did the INHIBITION turn out when `CC(=O)NC1CCN(C(=O)Nc2ccc(SC(F)F)cc2)CC1` was run?
The INHIBITION was 73.5%.

From ChEMBL document CHEMBL4513216, “Probing the Open Global Health Chemical Diversity Library for Multistage-Active Starting Points for Next-Generation Antimalarials” (ACS Infect Dis, 2020)
